Laboratory results as given in PubChem BioAssay (Tox21).
Results filed as inconclusive are left out. A call without a number means that no potency is given here. Where a structure was tested more than once in an assay, its records may differ in their call. Active and inactive are the calls of the source. Calls follow the shape of the full dose curve.

assay: qHTS assay to identify small molecule antagonists of the estrogen receptor alpha (ER-alpha) signaling pathway using the BG1 cell line (AID 743080); details: BG1Luc4E2 ERE-luciferase antagonist mode, luminescence; series mostly up to 70.3 µM;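 also: BG1 cells stimulated with 17beta-estradiol alongside compound; nearly all actives have a fitted effect of over 25% in size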
Text: National Center for Advancing Translational Sciences [NCATS]
NIH Chemical Genomics Center [NCGC]
U.S. Environmental Protection Agency [EPA]
National Institutes of Environmental Health Sciences [NIEHS]
National Toxicology Program [NTP]
U.S. Food and Drug Administration [FDA]
Estrogen receptor (ER), a nuclear hormone receptor, plays an important role in development, metabolic homeostasis and reproduction. Endocrine disrupting chemicals (EDCs) and their interactions with steroid hormone receptors like ER causes disruption of normal endocrine function. Therefore, it is important to understand the effect of environmental chemicals on the ER signaling pathway. To identify ER antagonists, BG1-Luc-4E2 cell line (provided by Dr. Michael Denison from University of California) has been used to screen the Tox21 10K compound library. BG1Luc4E2 cell line endogenously expresses full-length ER-alpha and is stably transfected with a plasmid containing four estrogen responsive elements (ERE) upstream of a luciferase reporter gene.
Tox21 Assay Protocol Summary:
BG1-Luc-4E2 cells were cultured in phenol red free assay medium containing 10% charcoal stripped FBS for 5 days before the assay was performed. The cells were dispensed at 4,000 cells/4 uL of assay medium per well into white wall/solid-bottom 1536-well plates using a Multidrop Combi (ThermoFisher Scientific, Waltham, MA) dispenser. The assay plates were incubated at a 37C and 5% CO2 for 24 h, and then 23 nL of compounds dissolved in DMSO, positive controls or DMSO only was transferred to the assay plate using a Pintool station (Kalypsys, San Diego, CA), followed by addition of 1 uL of 17beta-estradiol in assay medium using a Flying Reagent Dispenser (Aurora Discovery, San Diego, CA). After the plates were incubated at 37 C and 5% CO2 for 21.5 h, 1 uL of CellTiter-Fluor reagent (Promega, Madison, WI) of measuring cytotoxicity was added using Flying Reagent Dispenser (FRD) to each well. The assay plates were incubated at 37 C and 5% CO2 for additional 30 min and the fluorescence intensity was quantified by a ViewLux plate reader (PerkinElmer, Shelton, CT). For measuring luciferase reporter gene activity, 4 uL of ONE-Glo reagent (Promega) was added to each plate using an FRD and luminescence was quantified by a ViewLux plate reader after 30 min incubation at room temperature.
Potency is read from the fitted curve at half-maximal effect.

SMILES | Potency
COc1cc(C(=O)OC(COCCC(C)C)CN2CCOCC2)cc(OC)c1OC (stereo not given) | inactive
Cc1ncc(COP(=O)(O)O)c(C=O)c1O | inactive
CCCCCC(=O)OCCc1ccccc1 | inactive
CC(C)(C)C(=O)Oc1ccc(S(=O)(=O)Nc2ccccc2C(=O)NCC(=O)O)cc1 | inactive
C=C[Si](OC(C)=O)(OC(C)=O)OC(C)=O | inactive
CC(=O)c1ccc2ccccc2c1 | inactive
CC1=NN(c2cc(S(=O)(=O)O)ccc2Cl)C(=O)C1N=Nc1ccccc1 (stereo not given) | inactive
CC(=O)O[C@@]12CO[C@@H]1C[C@H](O)[C@@]1(C)C(=O)[C@H](O)C3=C(C)[C@@H](OC(=O)[C@H](O)[C@@H](NC(=O)OC(C)(C)C)c4ccccc4)C[C@@](O)([C@@H](OC(=O)c4ccccc4)[C@H]21)C3(C)C | 59.6 nM (active) and inactive
O=C(c1ccccc1O)c1ccccc1O | inactive
CC1=NN(c2cccc(S(=O)(=O)O)c2)C(=O)C1 | inactive
CO[C@@]1(NC(=O)C(C(=O)O)c2ccc(O)cc2)C(=O)N2C(C(=O)O)=C(CSc3nnnn3C)CO[C@@H]21 (stereo not given in full) | inactive
OCCCCCO | inactive
C=CCOCC(O)CO (stereo not given) | inactive
CCCCCC(C)N (stereo not given) | inactive
Cc1ncc([C@@H](CCCCCCc2ccc3c(n2)NCCC3)CC(=O)O)cn1 | inactive
[K+] | inactive
CCOC(=O)c1ccccc1 | inactive
CC(N)C12CC3CC(CC(C3)C1)C2 (stereo not given) | inactive
CC1OC1C1CCC2(C)OC2C1 (stereo not given) | inactive
CCOC(=O)CCC(=O)OCC | inactive

SMILES | Potency
CC1=CCC(O)(C(C)C)CC1 (stereo not given) | inactive
COc1ccc2cc1Oc1cc3c(cc1OC)CC[N+](C)(C)[C@H]3Cc1ccc(cc1)Oc1c(OC)c(OC)cc3c1[C@@H](C2)[N+](C)(C)CC3 | inactive
C=CCCCCCCCCC(=O)OCC | inactive
CC(=O)c1cnccn1 | inactive
CCN1C=CN(C)C1C (stereo not given) | inactive
CCCCCCCCCCCCCCCCCCO | inactive
Cc1ccc(-c2ncc(Cl)cc2-c2ccc(S(C)(=O)=O)cc2)cn1 | inactive
CC1=NS(=O)(=O)c2cc(Cl)ccc2N1 | inactive
CC(C)c1ccc2ncccc2c1 | inactive
CC[C@H]1OC(=O)[C@H](C)[C@@H](O[C@H]2C[C@@](C)(OC)[C@@H](O)[C@H](C)O2)[C@H](C)[C@@H](O[C@@H]2O[C@H](C)C[C@H](N(C)C)[C@H]2O)[C@](C)(OC)C[C@@H](C)C(=O)[C@H](C)[C@@H](O)[C@]1(C)O | inactive
C[N+](C)(C)CCCCCCCCCC[N+](C)(C)C | inactive
CCN[C@@H]1C[C@H](N)[C@@H](OC2OC(CN)=CCC2N)[C@H](O)[C@H]1O[C@H]1OC[C@](C)(O)[C@H](NC)[C@H]1O (stereo not given in full) | inactive
N[C@H](C(=O)O)[C@@H](O)c1ccc(O)c(O)c1 | inactive
CN(C)C(=O)Oc1ccc[n+](C)c1 | inactive
CN1[C@@H]2CC[C@H]1CC(OC(=O)C(O)c1ccccc1)C2 (stereo not given in full) | inactive
CCC(C)(CCCC(C)C)OC(C)=O (stereo not given) | inactive
CC(=O)Oc1cccc(C)c1 | inactive
CC(C)(CCC(=O)O)C(=O)O | inactive
CCOCC(C)O (stereo not given) | inactive
CC(C)(N)C#N | inactive
